MITF act: activators of MITF-driven TRPM1 promoter activity in SK-MEL-5 cells. activation, % at 12.5 µM. SK-MEL-5 TRPM1-promoter luciferase, 24 h; % of positive control, neutral wells = 0. 300,000 compounds, 0.75% hits. AID 588334;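 active = mean activation of at least 80% with every replicate also reaching 80%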;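 note: 0% = neutral control wells and 100% = parthenolide positive control wells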
esBAF inh: SWI/SNF esBAF complex inhibition. mouse ES cells, Bmi1-luciferase knock-in reporter, 24 h; 100% = twice the neutral-well signal. reporter increase, % at 12.5 µM. 350,000 compounds, 2% hits. AID 602393; in the data active = activation above about 40%;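 note: 0% = median of the plate's neutral control wells and 100% = double that signal; a rise in the Bmi1 reporter signal indicates esBAF inhibition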
Statin myotox sup: suppressors of simvastatin-induced myotoxicity in C2C12 myotubes. ATP luminescence, 48 h; scaled: DMSO 0, geranylgeraniol control 100. rescue of ATP level, % at 7.49 µM. 330,000 compounds, 0.78% hits. AID 602340;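 active = mean ATP rescue above about 67%, or every replicate alone reaching that limit, limit read from the data, passing the limit was not always enough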;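 note: myotubes were challenged with 10 µM simvastatin during compound exposure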
Wnt act: Wnt/beta-catenin pathway activation | Wnt/beta-catenin reporter cell assay, activator, plate reader | activation, % at 9.35 µM | 300,000 compounds, 1.2% hits | AID 743398; in the data active = activation above about 30%, passing the limit was not always enough;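 note: 0% = neutral control wells and 100% = positive control wells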
Numbers without * were called inactive. The list is not random: actives were taken first. Their share in the collection is about 3%.

Screening COc1ccc(CN(C)C[C@@H]2Oc3ccc(NS(=O)(=O)c4ccc(F)cc4)cc3CC(=O)N([C@H](C)CO)C[C@@H]2C)cc1 returned esBAF inh 1 and Statin myotox sup 18.
Screening CCCC1C(C#N)=C(N)Oc2cc(C)n(C)c(=O)c21 (stereo unspecified) returned esBAF inh -20 and Statin myotox sup 3.
For COc1cccc(-c2nc(-c3ccc4c(c3)NC(=O)CO4)cs2)c1 the results were MITF act 105* and Wnt act 12.
`COC(=O)c1c(-c2ccccc2)csc1NC(=O)c1ccco1` gave MITF act 105*, esBAF inh 98* and Statin myotox sup -18.
For CC[C@@]12C(=O)N(c3cccc(Cl)c3)C(=O)N1[C@H](c1ccc(Br)cc1)[C@@H]1C(=O)N(C(C)(C)C)C(=O)[C@@H]12 the results were MITF act 12, esBAF inh -6, Statin myotox sup -9 and Wnt act -1.
Nc1ccc(CSc2ccc(Cl)cc2)c(Cl)c1 was read as MITF act 135*, esBAF inh 103*, Statin myotox sup -2 and Wnt act 57*.
For O=C(OCC(=O)C12CC3CC(CC(C3)C1)C2)c1ccc(O)cc1O the results were MITF act 49, esBAF inh 51*, Statin myotox sup -9 and Wnt act 8.
CC1CN(Cc2ccccc2)c2nc3c(c(=O)[nH]c(=O)n3C)n2C1 (stereo unspecified) was read as MITF act -1 and Wnt act 34*.
O=C(Nc1ccc2c(c1)OCO2)c1c(Cl)nc2sccn12 was read as MITF act 94*, esBAF inh 49* and Statin myotox sup -4.
`CCCNC(=O)Cc1c(O)c2ccccc2[nH]c1=O` gave MITF act 15, esBAF inh 1 and Statin myotox sup 108*.
c1cncc(CNc2cccc(-c3nc4ccccc4[nH]3)c2)c1 was read as MITF act 58 and Wnt act 50*.
`CN(C)S(=O)(=O)c1cccc(C(=O)Nc2ccc3c(c2)CCC3)c1` gave MITF act 48, esBAF inh 10, Statin myotox sup -20 and Wnt act 25.
Screening O=C(NC1CCCCCC1)c1ccc(OCC2CCCO2)cc1 (stereo unspecified) returned MITF act 71 and Wnt act 18.
`Cc1ccc(C)c(/C=N/NC(=S)NCCc2ccccc2)c1` gave MITF act -2, esBAF inh 0, Statin myotox sup 133* and Wnt act -4.
Screening CCNc1nc(SCc2ccccc2)nc(N2CCOCC2)n1 returned MITF act 12, esBAF inh -1, Statin myotox sup 99* and Wnt act -3.
Screening O=[N+]([O-])c1ccc2oc(/C=C/c3ccc(O)cc3)nc2c1 returned esBAF inh 42*, Statin myotox sup 10 and Wnt act 11.
For Nc1ccc2cc3ccccc3cc2c1 the results were MITF act inconclusive, esBAF inh 49*, Statin myotox sup 8 and Wnt act 9.
For COCc1ccc(-c2c(-c3ccc(OC)cc3)oc(=O)c3cc(OC)c(OC)cc23)cc1 the results were MITF act 111*, esBAF inh inconclusive, Statin myotox sup -41 and Wnt act 28.
`Cc1ccc2cc(CCNC(=O)c3cccs3)c(=O)[nH]c2c1` gave MITF act 58, esBAF inh 54*, Statin myotox sup -6 and Wnt act 30.
CCN(CC)c1ccc(/C=N/NC(=O)Cc2cccs2)cc1 was read as MITF act 4 and Wnt act 1.
For O=c1sc(N2CCN(c3ccccc3F)CC2)nc2ccsc12 the results were esBAF inh 69*, Statin myotox sup -17 and Wnt act 54*.
O=C(O)c1ccccc1Nc1ccccc1C(=O)O was read as MITF act -16, esBAF inh -12, Statin myotox sup 2 and Wnt act -1.
N#CCc1nc(CSc2nc3ccccc3o2)cs1 was read as MITF act 55, esBAF inh 102*, Statin myotox sup 11 and Wnt act -3.
Screening Cn1c(-c2ccc(F)cc2)cnc1SCC(=O)N1CCCCC1 returned esBAF inh -9, Statin myotox sup 5 and Wnt act 35*.
For NC(=O)c1ccsc1NC(=O)CN1C(=O)NC2(CCCCC2)C1=O the results were MITF act -2, esBAF inh 0, Statin myotox sup -3 and Wnt act 1.
For c1ccc(SCc2nc(-c3ccccn3)no2)cc1 the results were MITF act 83*, esBAF inh 26 and Statin myotox sup 0.
`CCOc1ccccc1-n1nnnc1SCC(=O)O` gave MITF act 5, esBAF inh -7, Statin myotox sup -3 and Wnt act 36*.
Screening O=C(Nc1nnc(-c2ccc3c(c2)OCCO3)o1)C1CCCCC1 returned MITF act 58 and Wnt act 33*.
CCC(=O)N1[C@H](CN(CC)C(=O)c2ccc(F)cc2)[C@H](c2ccccc2)[C@@H]1CO was read as esBAF inh 1 and Statin myotox sup 2.
Screening C=CCn1c(-c2csc(-c3ccc(Cl)cc3)n2)n[nH]c1=S returned MITF act 19.
Screening C[C@@H]1CN([C@H](C)CO)S(=O)(=O)c2ccc(-c3cccc(C#N)c3)cc2O[C@H]1CN(C)C(=O)c1ccncc1 returned esBAF inh 2 and Statin myotox sup -16.
Screening CN1CCN(C(=O)C[C@H]2CC[C@H]3[C@H](COc4ccc(NC(=O)c5cscn5)cc4C(=O)N3C)O2)CC1 returned esBAF inh -3 and Statin myotox sup -3.
For COc1ccc(/C(C)=N/N2CCCCC2)c(O)c1 the results were MITF act inconclusive, esBAF inh 54, Statin myotox sup -3 and Wnt act 1.
`COc1cc(OC)cc(-c2cc3ncccc3cn2)c1` gave MITF act 14, esBAF inh 30, Statin myotox sup 0 and Wnt act 11.
COCCC1CCCCN1C(=O)c1ccc2nc(Cc3ccccc3F)oc2c1 (stereo unspecified) was read as MITF act 134* and Wnt act 13.
O=C(Nc1ncnc2sc3c(c12)CCCC3)c1ccncc1 was read as MITF act -11, esBAF inh -2, Statin myotox sup 9 and Wnt act -1.
COc1cc2ccccc2cc1C(=O)Nc1ccc(C)cc1 was read as esBAF inh 46*, Statin myotox sup -51 and Wnt act 12.
O=[N+]([O-])c1ccc(Sc2cc[n+]([O-])c3ccccc23)c([N+](=O)[O-])c1 was read as MITF act -90, esBAF inh -6, Statin myotox sup 80* and Wnt act -3.
`O=C(Cc1ccc(Cl)cc1)Nc1ccc(NC(=O)c2ccccc2)cc1` gave MITF act 14 and Wnt act -4.
`C[C@H]1CN([C@@H](C)CO)S(=O)(=O)c2ccc(C#CC3CC3)cc2O[C@@H]1CN(C)C(=O)c1cccc(F)c1` gave esBAF inh 7 and Statin myotox sup -24.

Compound activity deposited in PubChem by Broad Institute.
